Some test systems named below: NCI-H23 lung; NCI-H226 lung; NCI-H322M lung; HOP-62 NSCLC; NCI-H460 lung; HOP-92 NSCLC; NCI-H522 lung; A549/ATCC NSCLC; 786-0 renal; COLO 205 colon.
Assay in all cases: NCI-60 one-dose screen, 48 h (100 = growth as untreated, 0 = no growth, -100 = all killed)
What all share (conditions): 10 µM unless noted

Each structure is given as a SMILES string. The panel holds about 83,000 compounds, 20% with a hit somewhere; the sample as a whole holds those more often.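 Assay: single dose, 48 h. Readout: percent growth (0 = no net growth; negative = cell death). Active: <10.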 Unmarked numbers belong to inactive results. The source made the active and inactive calls.

Take `O=C(CC(SCc1ccccc1)c1ccccc1)c1ccccc1` (stereo not given): the growth with NCI-H23 lung is 84.6%; in the experiment with NCI-H226 lung it was 87.6%; in the experiment with NCI-H322M lung, 97.1%; in the experiment on HOP-62 NSCLC it was 91.7%; in the experiment with NCI-H460 lung, 103%; in the experiment with HOP-92 NSCLC, 80.1%. Besides, the growth in the experiment with NCI-H522 lung was 111%; in the experiment on A549/ATCC NSCLC, 101%; in the experiment with 786-0 renal, 84%; in the experiment on COLO 205 colon, 94.3%.

As for `C=C(C)[C@@H]1CC=C2c3sc(-c4ccc(C)cc4)nc3C[C@@H](C)[C@]2(C)C1`, the growth in the experiment on NCI-H23 lung was 112%; in the experiment on NCI-H226 lung it was 101%; in the experiment on NCI-H322M lung, 101%; with HOP-62 NSCLC, 102%; in the experiment with NCI-H460 lung, 114%; in the experiment on HOP-92 NSCLC it was 103%. Further, the growth was 95.7% with NCI-H522 lung, 95.3% in the experiment on A549/ATCC NSCLC, 109% in the experiment on 786-0 renal and 108% in the experiment with COLO 205 colon.

For `O=C(N=c1oc2ccccc2cc1-c1cc2ccccc2[nH]1)c1ccc(Cl)cc1`, the growth with NCI-H23 lung is 29.4%; in the experiment on NCI-H226 lung it was 84.6%; with NCI-H322M lung, 53.5%; in the experiment with HOP-62 NSCLC, 63.1%; with NCI-H460 lung it was 77.2%; with HOP-92 NSCLC, 24%. Besides, the growth is 14.2% with NCI-H522 lung, 51.3% with A549/ATCC NSCLC, 70.7% in the experiment with 786-0 renal and 69.7% in the experiment with COLO 205 colon.

On to `O=Cc1c[nH]c2ccc(-c3csc4ccccc34)cc12`, for which the growth was 58% in the experiment on NCI-H23 lung; 73.8% in the experiment on NCI-H226 lung; 83.2% in the experiment on NCI-H322M lung; 42.8% with HOP-62 NSCLC; 29.3% in the experiment with NCI-H460 lung; 55.9% with HOP-92 NSCLC. Moreover, the growth was 41.3% in the experiment on NCI-H522 lung, 48.1% in the experiment on A549/ATCC NSCLC, 58.4% in the experiment on 786-0 renal and 71.6% in the experiment on COLO 205 colon.

As for `O=C(O)c1ccc2c(c1Cl)C(=O)c1ccccc1C2=O`, the growth with NCI-H23 lung is 93.4%; in the experiment on NCI-H226 lung, 103%; in the experiment on NCI-H322M lung it was 102%; in the experiment on HOP-62 NSCLC, 82.5%; with NCI-H460 lung, 102%; in the experiment on HOP-92 NSCLC, 109%. The growth was 106% in the experiment with NCI-H522 lung, 116% in the experiment on A549/ATCC NSCLC, 91.1% with 786-0 renal and 115% in the experiment on COLO 205 colon.

Take `COc1ccccc1N1C(=O)/C(=C/C2=Cc3ccccc3OC2)SC1=S`: the growth in the experiment with NCI-H23 lung was 97.6%; in the experiment with NCI-H226 lung, 103%; with NCI-H322M lung it was 92.6%; in the experiment with HOP-62 NSCLC, 91.7%; in the experiment on NCI-H460 lung, 102%; in the experiment with HOP-92 NSCLC, 97.7%. The growth with NCI-H522 lung was 90%; in the experiment on A549/ATCC NSCLC, 95.7%; with 786-0 renal it was 101%; with COLO 205 colon it was 109%.

Turning to `COc1cccc(-c2nn(-c3ccccc3)cc2-c2ccnc(NCCNC(=O)Nc3ccc(Cl)c(Cl)c3)c2)c1`, the growth in the experiment on NCI-H23 lung is 19.7%; with NCI-H226 lung it was 50.5%; in the experiment with NCI-H322M lung it was 48.1%; with HOP-62 NSCLC, 5.85% (active); in the experiment with NCI-H460 lung, 2.74% (active); in the experiment with HOP-92 NSCLC it was -1.01% (active). Further, the growth was -14.9% (active) in the experiment with NCI-H522 lung, -18.3% (active) with A549/ATCC NSCLC, -41.1% (active) in the experiment with 786-0 renal and -37.4% (active) with COLO 205 colon.

Turning to `Cc1cc(NCc2cc(Nc3ccnc4cc(Cl)ccc34)ccc2F)nc(Cl)n1`, the growth was 32.8% with NCI-H23 lung; 52.4% in the experiment with NCI-H226 lung; 71.9% with NCI-H322M lung; 54.5% with HOP-62 NSCLC; 48.4% in the experiment with NCI-H460 lung; 31.9% in the experiment on HOP-92 NSCLC. Moreover, the growth in the experiment with NCI-H522 lung is 36.2%; in the experiment on A549/ATCC NSCLC, 56.7%; in the experiment on 786-0 renal, 50.7%; with COLO 205 colon it was 44.2%.

For `CC/C=C\CCC/C=C1/C(=O)C=C[C@@H]1C/C=C\CCCC(=O)O`, the growth in the experiment with NCI-H23 lung was 80.4%; with NCI-H226 lung, 90.3%; in the experiment on NCI-H322M lung, 107%; with HOP-62 NSCLC it was 100%; in the experiment on NCI-H460 lung, 83.7%; with HOP-92 NSCLC, 75.3%. Besides, the growth in the experiment on NCI-H522 lung is 29.9%; with A549/ATCC NSCLC, 79.9%; in the experiment with 786-0 renal it was 85.2%; in the experiment with COLO 205 colon, 85.8%.

With `COC(=O)c1ccc(C2Nc3ccc(S(=O)(=O)Nc4ccc(C)c(C)c4)cc3C3OCCC23)cc1` (stereo not given), the growth was 59.5% in the experiment with NCI-H23 lung; 85.9% in the experiment with NCI-H226 lung; 96% in the experiment with NCI-H322M lung; 87.3% in the experiment with HOP-62 NSCLC; 86% in the experiment with NCI-H460 lung; 66% with HOP-92 NSCLC. The growth in the experiment on NCI-H522 lung is 52.6%; with A549/ATCC NSCLC it was 78.8%; with 786-0 renal, 93.9%; with COLO 205 colon it was 94%.

As to `c1ccc2cc3nc4cc5ccccc5cc4nc3cc2c1`, the growth in the experiment with NCI-H23 lung was 88.8%; in the experiment on NCI-H226 lung it was 97.3%; in the experiment with NCI-H322M lung, 109%; with HOP-62 NSCLC it was 83.5%; in the experiment on NCI-H460 lung, 99.8%; in the experiment on HOP-92 NSCLC, 94.3%. The growth was 99% in the experiment with NCI-H522 lung, 88.4% in the experiment on A549/ATCC NSCLC, 108% in the experiment on 786-0 renal and 77.7% in the experiment with COLO 205 colon.

As for `Cn1c(-c2c(N)n(Cc3ccc(C(F)(F)F)cc3)c3nc(C#N)c(C#N)nc23)nc2ccccc21`, the growth was 1.21% (active) in the experiment with NCI-H23 lung; -1.51% (active) in the experiment with NCI-H226 lung; -4.98% (active) with NCI-H322M lung; 21.3% with HOP-62 NSCLC; 4.01% (active) in the experiment with NCI-H460 lung; -48% (active) with HOP-92 NSCLC. Further, the growth was -3.31% (active) with NCI-H522 lung, 12% in the experiment with A549/ATCC NSCLC, 3.33% (active) in the experiment with 786-0 renal and -89.7% (active) in the experiment with COLO 205 colon.

For `CCCCCc1nc2c(c3c1CCCC3)CCCC2`, the growth with NCI-H23 lung was 73.4%; in the experiment with NCI-H226 lung, 88.6%; in the experiment on NCI-H322M lung it was 78.3%; in the experiment with HOP-62 NSCLC, 77.6%; in the experiment on NCI-H460 lung, 83%; in the experiment with HOP-92 NSCLC, 56.2%. Besides, the growth in the experiment on NCI-H522 lung is 44.6%; with A549/ATCC NSCLC, 72.6%; in the experiment with 786-0 renal, 85%; in the experiment on COLO 205 colon, 89.4%.

In the case of `C[n+]1cc2cc(C(N)=O)[nH]c3c(=N)c(Cl)c(N)c1c23`, the growth is 56.6% in the experiment on NCI-H23 lung; 57.1% in the experiment with NCI-H226 lung; 80.5% in the experiment on NCI-H322M lung; 37.9% in the experiment with HOP-62 NSCLC; 23.8% with NCI-H460 lung; 80% in the experiment with HOP-92 NSCLC. In addition, the growth is 35.2% in the experiment on NCI-H522 lung, 26.3% in the experiment with A549/ATCC NSCLC, 49.1% in the experiment on 786-0 renal and 44.1% in the experiment on COLO 205 colon.

For `c1ccc2c(c1)nc(CN1CCOCC1)n1cc(N3CCCC3)nc21`, the growth in the experiment on NCI-H23 lung was 94%; with NCI-H226 lung, 93.6%; with NCI-H322M lung, 103%; in the experiment with HOP-62 NSCLC it was 87.5%; in the experiment on NCI-H460 lung it was 117%; with HOP-92 NSCLC it was -2.06% (active). Also, the growth in the experiment with NCI-H522 lung was 106%; with A549/ATCC NSCLC, 87.5%; with 786-0 renal it was 91.8%; with COLO 205 colon it was 103%.

Take `O=C(CCCCCCSc1nc(-c2ccccc2)cc(-c2ccc(Cl)cc2)n1)NO`: the growth in the experiment on NCI-H23 lung is -17.7% (active); with NCI-H226 lung it was 2.23% (active); in the experiment on NCI-H322M lung, 21.3%; in the experiment on HOP-62 NSCLC it was -9.16% (active); with NCI-H460 lung it was 7.04% (active); in the experiment with HOP-92 NSCLC, -7.58% (active). In addition, the growth in the experiment with NCI-H522 lung was -15.8% (active); in the experiment with A549/ATCC NSCLC, -23% (active); in the experiment on 786-0 renal, 1.46% (active); in the experiment with COLO 205 colon, 20.9%.

As for `N#Cc1c(N2CCNCC2)nc2sc3cc(Cl)c(Cl)cc3n2c1=N`, the growth was 96.9% in the experiment with NCI-H23 lung; 95.2% with NCI-H226 lung; 107% in the experiment on NCI-H322M lung; 98.7% in the experiment on HOP-62 NSCLC; 97.8% in the experiment on NCI-H460 lung; 93.6% in the experiment on HOP-92 NSCLC. The growth in the experiment with NCI-H522 lung was 67.3%; in the experiment on A549/ATCC NSCLC it was 108%; with 786-0 renal, 105%; with COLO 205 colon, 132%.

`CCN(CCNc1ccc(C)c2sc3ccccc3c(=O)c12)CC(C)(C)O`: the growth is 86.7% in the experiment with NCI-H23 lung; 96.7% in the experiment with NCI-H226 lung; 90.4% in the experiment on NCI-H322M lung; 82.8% in the experiment on HOP-62 NSCLC; 30.3% in the experiment on NCI-H460 lung; 50.9% in the experiment on HOP-92 NSCLC. Besides, the growth in the experiment with NCI-H522 lung is 74.2%; in the experiment with A549/ATCC NSCLC, 40.8%; with 786-0 renal, 70.4%; in the experiment with COLO 205 colon, 67.8%.

As to `CCn1c(C)nc2cc(C(N)=O)ccc21`, the growth was 94.3% with NCI-H23 lung; 89.9% with NCI-H226 lung; 86.8% in the experiment with NCI-H322M lung; 89.3% with HOP-62 NSCLC; 101% in the experiment with NCI-H460 lung; 90.7% in the experiment with HOP-92 NSCLC. Moreover, the growth in the experiment on NCI-H522 lung was 90.7%; in the experiment with A549/ATCC NSCLC, 104%; in the experiment on 786-0 renal, 96.3%; in the experiment with COLO 205 colon, 120%.

For the compound `COc1ccc(Cl)cc1NC(=O)C(Br)C(Br)C(=O)O` (stereo not given), the growth in the experiment on NCI-H23 lung is 67%; in the experiment on NCI-H226 lung, 70.9%; with NCI-H322M lung, 61.5%; with HOP-62 NSCLC, 56.6%; in the experiment with NCI-H460 lung, 111%; with HOP-92 NSCLC, 53.5%. For the same compound, the growth is -43.5% (active) in the experiment with NCI-H522 lung, 115% with A549/ATCC NSCLC, 102% with 786-0 renal and 105% with COLO 205 colon.

`CC1(C)CC(=O)CC2(C1)N=C(N)Nc1nc3ccccc3n12` (stereo not given): the growth with NCI-H23 lung is 101%; in the experiment with NCI-H226 lung, 95.6%; with NCI-H322M lung it was 117%; in the experiment on HOP-62 NSCLC, 119%; in the experiment on NCI-H460 lung, 111%; in the experiment with HOP-92 NSCLC, 87.3%. Besides, the growth is 69.6% in the experiment on NCI-H522 lung, 97.9% in the experiment on A549/ATCC NSCLC, 107% in the experiment on 786-0 renal and 102% in the experiment with COLO 205 colon.

The record behind these values is PubChem BioAssay (NCI).
